Only some compounds are listed: those with a hit (about 1.9% of all), similar ones and a draw of the others.
Hsp90 inh – displaces geldanamycin probe from tumor Hsp90. P07900. NCI-N417 lysate Hsp90, Cy3B-geldanamycin FP displacement. inhibition, % at 30 µM. hit rate 0.35% among 64,000. AID 429;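 active means inhibition above 50%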;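 further: 0% = tracer plus lysate wells and 100% = tracer alone without lysate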
S1P1 ag pot – agonists and agonism potentiators of human S1P1 receptor; P21453; S1P1 CRE-bla cells, forskolin, beta-lactamase FRET, potentiator mode; S1P1 agonist co-added at EC20, 2 nM; 100% = saturating reference agonist, 0% = basal; activation, % at 9.5 µM; hit rate 0.57% among 56,000;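 active means activation above a cutoff set at the mean activation of all tested compounds plus 3 SD, cut at about 54% in these data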;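 further: forskolin at 4 µM as EC80 and the EC20 agonist is SEW2871; 100% = SEW2871 at its EC100 plus forskolin at EC80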
SKBR3 24h inh – SK-BR-3 proliferation inhibitors. hit rate 0.47% among 41,000. SK-BR-3 viability, CellTiter-Glo ATP luminescence, 24 h; hits give low values. viability, % at 10 µM;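 active means viability at or below the median of all test compounds minus 3 SD, in both replicates if run twice, cut at about 45% in these data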;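 further: 100% = median untreated cell wells and 0% = median positive control drug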
Her2 expr inh – lowers expression of human Her2 kinase | P04626 | SKBR-3 HER2 protein level, AlphaScreen, 18-24 h; hits give low values | HER2 level % of control, % at 10 µM | hit rate 0.69% among 65,000 | AID 645;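 active means HER2 level under 5% of the carrier-only control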;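 further: 100% = DMSO carrier and 0% = 500 nM PU-H71 HSP90 inhibitor; lower value means stronger loss of Her2 protein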
TNAP act DEA – activators of human TNAP at intermediate phosphate acceptor; P05186; activation factor at 20 µM; purified TNAP, CDP-star luminescence, 100 mM DEA, 30 min; hits give high values; scale: 0 levamisole-inhibited, 1 vehicle-only enzyme; 64,000 tested, under 10 active;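 active means activation factor of at least 2 at 20 µM, relative to controls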
Target sequence (P05186 whole entry, looked up): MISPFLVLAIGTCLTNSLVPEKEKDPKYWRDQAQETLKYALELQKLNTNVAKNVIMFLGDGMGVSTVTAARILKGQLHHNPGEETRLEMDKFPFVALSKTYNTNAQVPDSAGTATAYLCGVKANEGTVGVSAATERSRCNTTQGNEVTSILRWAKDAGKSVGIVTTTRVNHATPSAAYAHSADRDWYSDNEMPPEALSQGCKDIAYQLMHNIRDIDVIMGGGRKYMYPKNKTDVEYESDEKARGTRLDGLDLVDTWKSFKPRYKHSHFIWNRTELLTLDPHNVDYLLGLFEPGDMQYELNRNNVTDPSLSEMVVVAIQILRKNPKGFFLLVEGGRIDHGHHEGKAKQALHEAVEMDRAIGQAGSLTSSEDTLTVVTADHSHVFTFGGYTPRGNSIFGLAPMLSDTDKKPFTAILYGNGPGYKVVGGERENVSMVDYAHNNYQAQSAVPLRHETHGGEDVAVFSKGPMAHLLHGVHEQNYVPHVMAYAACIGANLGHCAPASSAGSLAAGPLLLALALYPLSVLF
BAP1 inh – inhibitors of human BAP1 deubiquitinase; Q92560; recombinant BAP1, Ub-AMC hydrolysis fluorescence kinetic; hits give low values; activity remaining (% of control), % at 20 µM; hit rate 0.48% among 72,000; AID 436;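 active means activity remaining at or below 50% of control, provided the compound also passes the data quality filters; inactive means the rest, including low values that fail the filters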;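 further: 100% = DMSO wells rate and 0% = substrate alone blank rate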
An asterisk follows results filed as active; x = no result given.

SMILES	Hsp90 inh	S1P1 ag pot	SKBR3 24h inh	Her2 expr inh	TNAP act DEA	BAP1 inh
COc1ccc(Cl)cc1C(=O)Nc1ccccc1N1CCN(C)CC1	1	-18	79	-18*	0.9	140
Cn1cnnc1SCC(=O)Nc1ccc2nc(SCc3ccccc3)sc2c1	-2	x	x	118	0.9	118
Fc1cccc(C2CC(c3cccc(Br)c3)Nc3nnnn32)c1 (stereo unspecified)	3	-33	45	102	0.9	102
CCCc1nc2oc3cc(OC)ccc3c(=O)c2c(=O)n1Cc1ccco1	-12	2	74	61	0.9	99
CC(=O)c1ccc(N2CCN(c3ccc(C(F)(F)F)cn3)CC2)cc1	-5	88*	x	117	0.9	79
C=CCn1c(SCC(=O)c2cccs2)nc2sc(CC)cc2c1=O	-3	93*	96	75	0.9	91
CCn1c(C)nc2cc(S(=O)(=O)C(F)(F)C(F)C(F)(F)F)ccc21 (stereo unspecified)	0	42	91	107	0.9	95
O=C(O)COc1ccccc1C1C2C(=O)N(c3ccc(F)cc3)C(=O)C2ON1c1ccccc1 (stereo unspecified)	-2	5	88	76	0.9	90
CC1(C)CC(=O)C(C=Nc2ccc3[nH]ncc3c2)=C(O)C1	10	99*	x	101	0.8	182
O=C(O)CCC(=O)Nc1nnc(C(F)(F)F)s1	4	7	40*	105	0.9	106
COc1cccc(CNC(=O)Cn2c(=O)oc3ccccc32)c1OC	-2	-20	x	94	0.8	95
CCc1nnc(NC(=O)c2ccc(S(=O)(=O)N(CCOC)CCOC)cc2)o1	2	-3	35*	133	1	108
CCC(C)n1c(C)nc2c(c1=O)c1nc3ccccc3nc1n2-c1ccc2c(c1)OCCO2 (stereo unspecified)	-13	-4	105	104	1	78
CN(C)C=Nc1c(Br)cc(Br)c2nonc12	53*	36	133	58	1	91
O=C1CC(NCc2ccc3c(c2)OCO3)C(=O)N1CCc1ccccc1 (stereo unspecified)	-3	-11	93	77	0.9	96
Cn1c(C(C#N)C(=O)c2ccco2)nc2ccccc21 (stereo unspecified)	-5	-15	129	-12*	0.9	81
COC(=O)C1=C(C)N(c2cccc3ccccc23)C(=O)C1	51*	-5	86	167	1	x
COc1ccc(-c2cc(C(F)(F)F)nc(SCC(=O)Nc3cc(C)on3)n2)cc1	0	7	73	60	0.9	x
CCOC(=O)N1CCN(CCC(=O)Nc2ccc(OC(F)(F)F)cc2)CC1	1	-20	37*	110	1	85
CCOCCCn1c(C)nc2c(c1=O)c1nc3ccccc3nc1n2CCC1=CCCCC1	-6	-14	12*	-22*	0.9	67
N/C(=N\c1nc2c(c(=O)[nH]1)CCCC2)Nc1ccccc1	-1	65*	104	102	1	98
CCN(C(=O)c1coc(=O)c2ccccc12)c1cc(OC)ccc1OC	-2	-28	89	91	0.8	113
COc1ccc2cc(C(c3nnnn3CCc3ccccc3)N3CCCC(C)C3)c(=O)[nH]c2c1 (stereo unspecified)	-1	-76	89	59	1	63
O=C(CSC1=NCCS1)Nc1nc2c(s1)CCCC2	-11	19	42*	66	1	96
CC1CCN(S(=O)(=O)c2cc(Br)cc(C(=O)NC3=NCCS3)c2)CC1	0	-25	x	102	0.9	76
SMILES	Hsp90 inh	S1P1 ag pot	SKBR3 24h inh	Her2 expr inh	TNAP act DEA	BAP1 inh
COc1ccc(NCc2nnc(SCC(=O)c3ccc(OC)cc3)n2C)cc1	16	17	75	-43*	1	109
CCCCn1c(CN2CCN(c3cccc(Cl)c3)CC2)nc2c1c(=O)n(C)c(=O)n2C	-1	-3	76	79	1	100
CCOC(=O)c1c(C(=O)OCC)c(C)n(N2C(=O)CSC2=S)c1C	-17	-13	x	76	0.9	98
Cn1cnnc1SCC(=O)c1ccc2c(c1)CCCC2	54*	x	107	93	0.9	99
Cc1noc(C)c1CSCC(=O)OCC(=O)NC1CCCCC1	x	x	32*	98	1	x
O=C(CSc1nc2cc(Cl)ccc2s1)N1CCN(C(=O)c2ccco2)CC1	-5	-8	x	55	0.8	121
O=C1/C(=N/n2cnnc2)c2ccccc2N1Cc1ccccc1	-9	0	90	-16*	0.8	110
COc1ccc(OC)c(-n2c(C)nc3cc(C(=O)O)ccc32)c1	61*	-3	x	117	0.9	88
CC(=O)c1cccc(NC(=O)CSc2nnc(-c3ccc(S(=O)(=O)N4CCCC4)cc3)o2)c1	61*	-10	143	109	0.9	78
COc1cc(OC)c(C2CC(=O)N3CN(c4ccc(C)cc4)CSC3=C2C#N)cc1OC (stereo unspecified)	-1	14	94	117	0.9	86
CCNC(=O)c1nc[nH]c1C(=O)NCC	-3	-22	95	-22*	1	97
Cn1c(=O)c2c3c(sc2n2c(SCC(=O)c4ccccc4)nnc12)COC(C)(C)C3	-4	2	102	105	1	94
CC(=O)NC(Cc1c[nH]c2ccccc12)C(=O)OCC(=O)Nc1ccc2c(c1)OCO2 (stereo unspecified)	0	12	x	-33*	1	149
Cc1cc(C)n(-c2nc3ccccc3nc2N2CCN(C(=O)c3ccc(Cl)cc3)CC2)n1	-15	x	90	56	0.9	108
Cc1cc(C)n(-c2ccc(C(=O)OCC(=O)NCc3ccco3)cc2)n1	-1	-15	x	135	0.9	107
COc1ccc(-c2nc(N)ncc2-c2csc(C)n2)c(O)c1	10	13	x	107	0.9	88
COc1ccc(Cc2nnc(NC(=O)Cc3cccs3)s2)cc1OC	-14	-15	x	100	x	39*
Cn1cnc2c(NCc3ccccc3)nc(NCCO)nc21	3	x	x	x	x	85
COC(=O)c1[nH]c2ccc(Br)cc2c1NC(=O)C(C)N1CCN(C2CCCCC2)CC1 (stereo unspecified)	-1	-25	85	-4.8*	0.9	110
OCCCc1nc2n(n1)C(c1cccs1)C=C(c1ccccc1)N2 (stereo unspecified)	-6	-1	x	88	0.8	x
Cc1ccc(-n2ncc3c(N4CCCC4)ncnc32)c(C)c1	1	-11	81	64	0.9	178
CCOC(=O)c1c(C)[nH]c(C(=O)C(C)OC(=O)c2cccc(OCc3c(C)noc3C)c2)c1C (stereo unspecified)	-1	101*	x	56	0.9	x
CC(C)c1nc(SCC(=O)Nc2ccc3c(c2)OCCO3)c2c(=O)n(C)c(=O)n(C)c2n1	2	-24	x	68	0.9	67
COC1=Cc2c(ccc3ccc(=O)oc23)OC1(C)C	x	x	99	189	0.9	x
COc1ccc(-c2cc(C(=O)Nc3ccccc3SC)no2)cc1OC	-6	-6	67	72	0.9	119
FC(F)(F)c1ccc(N2CCOCC2)c(Nc2nc3ccccc3n3cnnc23)c1	0	-18	x	-16*	1	x

From PubChem
